# According to PubChem BioAssay AID1347418 (Sanford-Burnham Center for Chemical Genomics, 2020):
# The campaign covered roughly 1,300 compounds. About 750 (58%) were called active. This is one part of the list. Unmarked numbers belong to inactive results.
# Biological target: Sulfhydryl oxidase 1 (Homo sapiens) (UniProt O00391)
# Test: QSOX1 enzyme inhibitors, primary screen, biochemical, ROS-Glo H2O2 luminescence, HTS (AID 1347418)
# Details: recombinant QSOX1, ROS-Glo H2O2 luminescence; at 12.5 µM; hits give high values; active = any value above zero
# Sulfhydryl oxidase 1 (Homo sapiens), sequence (O00391 whole entry, looked up): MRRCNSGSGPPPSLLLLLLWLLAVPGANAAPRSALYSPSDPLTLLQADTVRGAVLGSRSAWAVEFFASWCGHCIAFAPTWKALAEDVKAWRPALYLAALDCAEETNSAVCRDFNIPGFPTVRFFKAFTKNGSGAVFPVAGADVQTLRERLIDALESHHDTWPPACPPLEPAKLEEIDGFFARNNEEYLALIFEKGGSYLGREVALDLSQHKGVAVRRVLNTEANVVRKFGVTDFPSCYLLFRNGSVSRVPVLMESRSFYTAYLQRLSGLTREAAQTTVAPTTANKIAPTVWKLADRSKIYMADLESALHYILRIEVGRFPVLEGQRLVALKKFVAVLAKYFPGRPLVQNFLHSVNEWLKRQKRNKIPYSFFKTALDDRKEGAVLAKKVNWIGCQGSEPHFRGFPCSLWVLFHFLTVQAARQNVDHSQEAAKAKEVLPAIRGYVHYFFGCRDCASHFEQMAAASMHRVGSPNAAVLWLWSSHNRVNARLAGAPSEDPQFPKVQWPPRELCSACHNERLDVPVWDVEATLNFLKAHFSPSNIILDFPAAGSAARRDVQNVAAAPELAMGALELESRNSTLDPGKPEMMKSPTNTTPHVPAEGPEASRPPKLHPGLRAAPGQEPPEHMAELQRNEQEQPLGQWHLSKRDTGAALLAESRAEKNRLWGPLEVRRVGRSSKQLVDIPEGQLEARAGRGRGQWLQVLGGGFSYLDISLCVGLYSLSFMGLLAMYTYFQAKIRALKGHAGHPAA
row,SMILES,inhibition
1,Cc1ccc(S(=O)(=O)/C=C/C#N)cc1,0.7% (active)
2,C[C@H](NC(CCc1ccccc1)C(=O)O)C(=O)N1CCC[C@H]1C(=O)O (stereo not given in full),-2.6%
3,S=C(S)N1CCCC1,19.5% (active)
4,COc1cc(N)c(Cl)cc1C(=O)OCCN1CCCCC1,0.5% (active)
5,S=C([S-])OC1CC2C[C+]1C1CCCC21 (stereo not given),-1.8%
6,COc1cc2nc(N3CCN(C(=O)C4COc5ccccc5O4)CC3)nc(N)c2cc1OC (stereo not given),4.9% (active)
7,O=C(O)CP(=O)(O)O,-4%
8,CC(=O)O[C@H]1CC2(C)[C@@H](C[C@@H](O)[C@H]3[C@@]4(C)CC[C@@H](O)[C@@H](C)[C@@H]4CC[C@@]32C)/C1=C(/CCC=C(C)C)C(=O)O (stereo not given in full),2.7% (active)
9,O=P(O)(O)C(Cl)(Cl)P(=O)(O)O,5.2% (active)
10,CSc1ccc2c(c1)N(CCC1CCCCN1C)c1ccccc1S2 (stereo not given),46.5% (active)
11,OC(CCN1CCCCC1)(c1ccccc1)C1CC2C=CC1C2 (stereo not given),2.7% (active)
12,NCCCNCCSP(=O)(O)O,1.1% (active)
13,CCC1C(=O)OCC1Cc1cncn1C (stereo not given),5.6% (active)
14,O=c1ccn([C@@H]2O[C@H](COP(=O)(O)OP(=O)(O)O)[C@@H](O)[C@H]2O)c(=O)[nH]1,-4.1%
15,Cn1cc(C(=O)OCC2CCN(CCNS(C)(=O)=O)CC2)c2ccccc21,-2.2%
16,O=C1CC2(CCCC2)CC(=O)N1CCCCN1CCN(c2ncccn2)CC1,1.2% (active)
17,CCCC1O[C@@H]2C[C@H]3[C@@H]4CCC5=CC(=O)C=C[C@]5(C)[C@H]4[C@@H](O)C[C@]3(C)[C@]2(C(=O)CO)O1 (stereo not given in full),-0.8%
18,COC(=O)Nc1nc2ccc(C(=O)c3cccs3)cc2[nH]1,-0.8%
19,COc1ccccc1N1CCN(CCN2C(=O)CC3(CCCC3)CC2=O)CC1,17.2% (active)
20,O=c1onc2n1-c1cc(Br)ccc1OC2,-0.8%

row,SMILES,inhibition
1,CC(C)NC[C@H](O)COc1cccc2ccccc12,-2.1%
2,C#CCN1C(C)=C(C(=O)OC)C(c2cccc([N+](=O)[O-])c2)C(C(=O)OCC)=C1C (stereo not given),-3%
3,CN(C)CCC=C1c2ccccc2CCc2ccccc21,-4.4%
4,CC1=C(C(=O)O)N2C(=O)[C@@H](NC(=O)C(N)C3=CCC=CC3)[C@H]2SC1 (stereo not given in full),-1.3%
5,NC(N)=NC(=O)Cc1c(Cl)cccc1Cl,-6.8%
6,Cn1ccnc1,-4.4%
7,CCN(CC)CCNC(=O)c1ccc(N)cc1,-7.4%
8,CCCCCCCCCCCCCCCC(=O)NCCO,-1.3%
9,O[Si](CCCN1CCCCC1)(c1ccc(F)cc1)C1CCCCC1 (stereo not given),-3.8%
10,C=CC[C@H](N)C(=O)O,4.9% (active)
11,Nc1ncnc2c1nc(Br)n2C1OC2COP(=O)(O)O[C@@H]2C1O (stereo not given in full),-1.8%
12,NC1(C(=O)O)CC1,5.5% (active)
13,C/C(=C\c1ccc(C(=O)O)cc1)c1ccc2c(c1)C(C)(C)CCC2(C)C,1.8% (active)
14,CN1CCc2cc(O)c(O)cc2C(c2ccccc2)C1 (stereo not given),14.7% (active)
15,CC[C@H](C)C(=O)O[C@H]1CCC=C2C=C[C@H](C)[C@H](CC[C@@H]3C[C@@H](O)CC(=O)O3)[C@H]21,-6.8%
16,Nc1ccc(CCNc2ncnc3c2ncn3C2OC(CO)C(O)C2O)cc1 (stereo not given),4% (active)
17,CN(C)CCC(c1ccc(Br)cc1)c1ccccn1 (stereo not given),0.5% (active)
18,O=c1c(-c2ccc(O)cc2)coc2cc(O)cc(O)c12,-5.9%
19,CCCc1c(OCCCOc2ccc(OCC(=O)O)cc2)ccc(C(C)=O)c1O,4.1% (active)
20,COC(=O)C(C)(N)Cc1ccc(O)cc1 (stereo not given),-0.8%

row,SMILES,inhibition
1,CN/C(=C\[N+](=O)[O-])NCCSCc1ccc(CN(C)C)o1,-12.3%
2,CC(=O)[C@H]1CC[C@H]2[C@@H]3CCC4=CC(=O)CC[C@]4(C)[C@H]3CC[C@]12C,-0.5%
3,c1ccc([C@H]2CN3CCSC3=N2)cc1,-2.6%
4,CCC(=O)c1ccc2c(c1)N(CCCN(C)C)c1ccccc1S2,20.9% (active)
5,COC(=O)[C@@H]1[C@H]2C[C@H]3c4[nH]c5ccccc5c4CCN3C[C@@H]2CC[C@@H]1O,1.4% (active)
6,Nc1ccc(N2C(=O)c3ccccc3C2=O)c(Cl)c1,10.7% (active)
7,CC1CNCCN1S(=O)(=O)c1cccc2cnccc12 (stereo not given),10.4% (active)
8,NC1(C(=O)O)CCc2cc(C(=O)O)ccc21 (stereo not given),-2.9%
9,N=C(N)SCCc1ccc(CCSC(=N)N)cc1,-2.2%
10,C[C@H]1c2cccc(O)c2C(O)=C2C(=O)[C@]3(O)C(O)=C(C(N)=O)C(=O)[C@@H](N(C)C)[C@@H]3[C@@H](O)[C@@H]21,-1.5%
11,CCOC(=O)C12CC1/C(=N/O)c1ccccc1O2 (stereo not given),0.7% (active)
12,CN(C)CCOC(=O)COc1ccc(Cl)cc1,-2.9%
13,O=[N+]([O-])c1ccc(-c2nc(-c3ccc(F)cc3)c(-c3ccncc3)[nH]2)cc1,6.9% (active)
14,Cc1nc2c([nH]1)c(=O)n(C)c(=O)n2Cc1ccco1,-1.4%
15,CC1=C(/C=C/C(C)=C/C=C/C(C)=C\C(=O)O)C(C)(C)CCC1,-3%
16,COC(=O)c1c(C)[nH]c(C)c1C(=O)c1ccccc1Cc1ccccc1,1.9% (active)
17,NC1C=CC=C(C(=O)O)C1 (stereo not given),-2.2%
18,OC[C@H]1NC[C@@H](O)[C@@H]1O,3.1% (active)
19,CCCCNc1cc(C(=O)O)cc(S(N)(=O)=O)c1Oc1ccccc1,-3.4%
20,CN(C)C/C=C(/c1ccc(Br)cc1)c1cccnc1,2.7% (active)
